Experimental data as given in the supplement of paper PMC6555819.

How the values were obtained:
Experiment in all cases: PBM binding z-score (relative to random genomic background probes); higher = stronger binding; sequences stand for … in GC…GCGATTGACAGCGTAGAATGAAGG
[1] = tested on: PPARg:RXRa DBDmut IVT, anti-RXR (DBD mutation: RXRa K156A/R161A, NR concentration 270 nM, RXRa partner concentration 90 nM)
Method in brief: (§1)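 The probes on custom Agilent 4×180K protein-binding microarrays were double-stranded, with 34-nt variable regions bearing direct-repeat seeds, single-nucleotide variants, half-site ablations and random human genomic background sequences. Incubation lasted 1 h with ligand-free nuclear receptor dimers in PBS pH 7.4, 2% milk, 0.02% Triton X-100, 1 mM DTT, 0.2 mg/mL BSA and 0.4 mg/ml salmon testes DNA. Antibodies against each partner (one per run) detected bound dimers, and fluorescence scans were regression-normalized. Binding z-scores take the random background probes as reference.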

[2] = tested on: PPARg:RXRa IVT, anti-PPARg (NR concentration 270 nM, RXRa partner concentration 90 nM)
Method in brief: as §1

[3] = tested on: PPARg DBDmut:RXRa IVT, anti-PPARg (DBD mutation: PPARg1 K132A/R137A, NR concentration 270 nM, RXRa partner concentration 90 nM)
Method in brief: as §1

[4] = tested on: PPARg DBDmut IVT, anti-PPARg (DBD mutation: PPARg1 K132A/R137A, NR concentration 270 nM)
Method in brief: as §1

[5] = tested on: PPARg homodimer (NR concentration 180 nM)
Method in brief: as §1

[6] = tested on: PXR:RXRa (NR concentration 270 nM, RXRa partner concentration 90 nM)
Method in brief: as §1

[7] = tested on: PXR homodimer (NR concentration 270 nM)
Method in brief: as §1

[8] = tested on: RARa:RXR (NR concentration 270 nM, RXRa partner concentration 90 nM)
Method in brief: as §1

[9] = tested on: RARa homodimer (NR concentration 270 nM)
Method in brief: as §1

[10] = tested on: RARb:RXRa (NR concentration 270 nM, RXRa partner concentration 90 nM)
Method in brief: as §1

[11] = tested on: RARb homodimer (NR concentration 270 nM)
Method in brief: as §1

[12] = tested on: RARg:RXRa (NR concentration 270 nM, RXRa partner concentration 90 nM)
Method in brief: as §1

[13] = tested on: RARg homodimer (NR concentration 270 nM)
Method in brief: as §1

[14] = tested on: RXRa DBDmut IVT, anti-RXR (DBD mutation: RXRa K156A/R161A, NR concentration 90 nM)
Method in brief: as §1

[15] = tested on: RXRa homodimer (NR concentration 180 nM)
Method in brief: as §1

[16] = tested on: THRa:RXRa (NR concentration 90 nM, RXRa partner concentration 90 nM)
Method in brief: as §1

[17] = tested on: THRa homodimer (NR concentration 90 nM)
Method in brief: as §1

[18] = tested on: VDR:RXRa (NR concentration 270 nM, RXRa partner concentration 90 nM)
Method in brief: as §1

[19] = tested on: VDR homodimer (NR concentration 270 nM)
Method in brief: as §1

Sequence	PBM binding z-score [1]	PBM binding z-score [2]	PBM binding z-score [3]	PBM binding z-score [4]	PBM binding z-score [5]	PBM binding z-score [6]	PBM binding z-score [7]	PBM binding z-score [8]	PBM binding z-score [9]	PBM binding z-score [10]	PBM binding z-score [11]	PBM binding z-score [12]	PBM binding z-score [13]	PBM binding z-score [14]	PBM binding z-score [15]	PBM binding z-score [16]	PBM binding z-score [17]	PBM binding z-score [18]	PBM binding z-score [19]
CTACCAAGGTGAACAAGTTCGTTGATTACTATTC	2.33	2.42	0.0227	0.729	0.895	2.81	4.46	0.986	0.313	1.55	1.3	0.877	1.02	2.17	0.747	1.9	0.959	6.15	3.6
TAGCCTAGGTCAAGGGCCAGTATACCACGCGAAC	1.71	3.19	-0.167	-0.743	1.63	1.28	-0.234	2.31	-0.242	3.96	3.4	4.09	4.75	0.34	3.58	2.78	0.832	1.6	0.272
ACTATTTGTTGAGACGAGGGCAACCGATAGGTTG	0.443	0.881	1.52	1.09	0.629	0.581	0.979	0.391	0.779	1.07	1.14	0.614	0.897	0.884	0.414	1.21	0.711	0.711	1.3
ACTAGTTGGTCAGCTTAGGTCACACACAATTCGG	1.43	1.87	0.8	0.659	1.88	2.67	0.251	2.57	1.13	2.65	3.68	2.59	3.19	0.83	1.69	4.33	3.55	1.82	0.863
CCTTACGGGTCGCTCCAGGTTATAGCATCGGAGT	0.145	0.244	-1.18	-0.791	0.495	1.93	-0.171	1.02	-0.313	1.22	1.07	0.907	1.08	0.0194	1.14	4.18	0.109	1.1	0.177
TCTAGTTGGTCAAAGGTCATACACTCGAAATGCG	3.45	5.82	1.78	2.27	4.5	6.04	3.03	7.27	3.78	4.73	5.06	6.94	5.49	2.31	8.07	4.15	1.94	5.38	3.4
CGTCCAAGGTCAAAGGTCAGTTAAGAGATGACGG	3.55	5.71	1.21	-0.205	3.01	6.49	1.86	8.28	1.38	6.2	5.64	8.47	7.74	3.83	9.85	5.11	2.91	6.49	3.63
TCTTGTAGATGAACAGGAGGTTAAGAAAGATCGA	1.53	0.277	0.804	0.789	0.0799	0.598	-0.154	0.883	0.212	0.279	0.252	0.473	0.0838	0.572	0.784	0.65	-0.383	0.644	-0.297
GCAGACAGATGAAACGCAGGTAACTCAGGGTGGC	-0.362	-0.767	-1.03	-0.761	-1.19	-0.681	-0.52	-0.161	-0.884	-1.1	-0.914	-0.366	-0.316	-0.516	-0.162	0.473	-1.03	-0.643	-0.594
CAAACTTGGTCAAGGTCAAAGTCGGTTTGTGCCA	2.24	3.79	0.249	1.03	1.86	4.45	1.54	4.15	0.201	4.12	4.26	4.46	4.37	2.33	4.72	3.92	3.4	4.47	3.32
CAAACTGGGTCAAGAGGTCAAAGTCCGCTTCCCG	7.83	8.28	2.26	1.72	5.48	6.28	2.74	7.7	1.96	5.29	5.73	7.97	7.04	2.51	8.44	4.14	2.13	6.19	4.76
TAGCCGAGGTCATGCGGGCCAGTATAGTGTCGGC	1.88	4.29	1.82	0.598	2.81	5.79	2.14	6.18	0.453	5.17	4.39	6.21	5.83	3.81	6.86	4.36	2.99	5.82	4.62
CCGACTGGGGCAGAATGGTTACCATACCATCCGG	1.42	0.943	-0.354	-1.29	0.0556	-1.05	-0.973	-0.83	-0.164	0.0446	-0.435	0.00778	0.0342	-0.908	-0.122	-0.891	-0.862	-0.638	-0.629
CTACCCAGGTGAACAAGGTCGTTGATTACTATTC	1.84	2.27	0.299	-0.0404	0.541	2.03	0.96	1.61	0.91	1.29	1.57	1.18	0.941	0.701	1.46	2.94	1.87	5.31	1.92
CCTACTGGGCCACGAAAGGTCATTGCTTCAGTGA	5.37	5.7	1.88	1.06	3.27	5.56	2.05	5.35	1.56	3.94	4.75	4.81	4.35	0.871	4.81	3.73	0.827	4.23	2.61
CCTACTGAGCCATTCAGAGGTCATTGATCATATG	0.787	1.12	0.0537	0.233	3.19	4.96	3.63	4.44	1.71	2.87	4.08	3.93	2.95	1.66	4.41	3.21	1.58	3.96	3.71
GCTAGCAGGCCATTTGGGTCTCTCAATGACGGGC	0.644	0.258	-0.858	-1.65	-0.8	-0.469	-0.68	-0.418	-1.34	0.0129	-0.614	-0.279	-0.301	-0.264	-0.294	0.0257	-0.703	-0.594	-0.774
AATACAGAGTCATCGTAGGCCAGAGTACGCACAG	0.0374	0.268	0.399	0.579	-0.714	-0.113	-0.387	-0.0799	0.026	0.17	0.0687	0.22	0.465	-0.473	0.406	1.69	-0.921	-0.242	0.0153
CCGACTGGGGTAGAAAGGTTACCATACCATCCGG	0.466	1.2	-1.23	-0.59	1.69	1.32	-0.0597	2.45	0.375	1.72	2.13	1.97	1.04	-1.26	2.35	1	-0.443	0.692	-0.2
CCTCCAAGGTCAATGCTAGGTCAGTGAAAGCATT	3.02	3.34	-0.0903	-0.621	4.19	4.52	1.09	5.43	1.36	5.22	5.1	7.37	6.33	3.35	4.78	4.47	2.91	4.74	2.71
TCTATTAGTTGATCAGGGCAACCGAAACAGCGGA	2.16	0.972	0.672	0.797	0.546	0.5	0.292	0.362	0.492	0.954	0.681	0.484	0.555	1.15	0.519	0.815	0.591	0.669	0.203
CCTACTGGGCCAAAGGTCATGGATTCCAATGCTC	5.34	6.68	-0.19	-0.578	2.93	5.44	0.496	6.58	0.489	4.92	4.97	6.18	5.26	0.383	6.66	3.73	1.02	4.85	1.54
CCTAGTTGGTCAGGAGGGCACACACCGGATATGA	0.374	1.62	-0.178	-0.301	1.22	0.369	0.17	0.233	0.714	1.71	1.73	1.52	1.53	-0.604	0.657	0.623	0.029	0.458	0.549
GATACAGGGTCAGCTAGAGGCCACAGTATGGAAA	1.47	2.57	0.921	0.377	2.57	3.94	-0.253	5.22	0.785	4.2	3.61	7.06	5.21	0.909	4.27	3.39	0.56	3.76	0.844
TCTTGTAGATCAAGCAGGTAAAGAAAGCCTGAGT	1.45	0.35	0.0649	0.0829	0.161	0.0667	0.176	0.203	-0.0123	-0.301	-0.462	-0.262	-0.32	0.476	-0.157	0.095	-0.499	0.212	-0.555
ACTATTAGGTGACTTAGGGCAACCGATACGACGC	4.96	3.9	1.48	0.993	0.861	0.146	0.0513	0.9	1	1.31	1.39	1.18	1.29	0.234	0.903	2.76	0.89	0.474	-0.344
CGTCCAAGGTCAAGGTCAGTGATAGAGACTCGAA	3.79	4.5	1.28	0.138	4.99	5.05	1.18	5.44	2.41	5.73	5.36	6.7	7.67	3.76	6.55	4.48	3.93	4.95	3.53
GATACAGGATCAGCTAGAGGCCAGAGTATGGAAA	-1.08	-0.432	-0.311	-0.748	-0.609	-0.395	-0.577	-0.16	-0.552	0.184	-0.0727	1.16	0.363	-0.823	0.154	-0.0869	-1	-0.569	-0.773
TCATATAGGTAAAGGTGAACGTCGAACGATATGA	3.97	4.38	1.68	1.19	1.37	0.966	0.23	1.74	0.665	2.09	1.73	1.71	1.52	0.894	2.17	1.5	-0.0395	0.748	-0.239
CCTACTGGGCCAAAGGTCGTTGATTCCAATGCTC	5.47	5.6	0.111	-0.79	1.18	2.45	0.0615	3.09	-0.377	1.97	2.03	2.66	1.07	0.474	2.82	1.5	0.0932	2.05	0.435
